Screening results: PubChem BioAssay, several laboratories
TNAP act mid DEA – human TNAP enzyme activators, primary screen, biochemical, luminescent, intermediate phosphate acceptor level; Alkaline phosphatase, tissue-nonspecific isozyme (Homo sapiens), P05186; purified TNAP, CDP-star luminescence, 100 mM DEA, 30 min; hits give high values; scale: 0 levamisole-inhibited, 1 vehicle-only enzyme; activation factor at 20 µM; 64,000 tested, under 10 active; AID 813, 2007;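 active = activation factor of at least 2 at 20 µM, relative to controls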
Target sequence (P05186 whole entry, looked up): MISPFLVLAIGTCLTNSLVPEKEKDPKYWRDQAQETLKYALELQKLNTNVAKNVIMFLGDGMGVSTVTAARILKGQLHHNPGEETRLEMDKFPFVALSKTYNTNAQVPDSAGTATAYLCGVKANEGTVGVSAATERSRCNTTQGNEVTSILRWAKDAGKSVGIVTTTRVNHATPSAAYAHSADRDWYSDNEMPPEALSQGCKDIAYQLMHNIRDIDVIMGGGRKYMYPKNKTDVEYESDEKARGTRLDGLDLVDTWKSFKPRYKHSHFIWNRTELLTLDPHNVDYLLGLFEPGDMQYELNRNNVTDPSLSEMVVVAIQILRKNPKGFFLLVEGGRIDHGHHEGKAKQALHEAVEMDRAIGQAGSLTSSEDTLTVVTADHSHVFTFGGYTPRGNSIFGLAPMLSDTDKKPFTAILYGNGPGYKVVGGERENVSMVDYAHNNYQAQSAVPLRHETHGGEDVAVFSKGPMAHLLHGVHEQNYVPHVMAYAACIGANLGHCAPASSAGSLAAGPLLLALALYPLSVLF
FAK inh – FAK kinase inhibitors, primary screen, biochemical | Focal adhesion kinase 1 (Homo sapiens), Q05397 | biochemical FAK kinase activity assay | AID 727, 2007 | inhibition, %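 (tested at 7 µM)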 | 97,000 tested, 0.84% active
Phagocyt inh – inhibitors of macrophage phagocytosis, primary screen, imaging, J774A.1 cells, IgG beads; J774A.1 macrophage IgG-bead phagocytosis; inhibition, % at 5 µM; 110,000 tested, 0.07% active; AID 1029, 2008;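 active = inhibition above the mean of the plate negative controls plus 5 SD, cut at about 13% in these data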;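 note: phagocytic index as fraction of beads internalized from green versus red external bead signal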
CD11b adhes inh – inhibitors of CD11b/CD18 adhesion to fibrinogen, primary screen, K562 cells, luminescence. Integrin beta-2 (Homo sapiens) + Integrin alpha-M (Homo sapiens), P05107+P11215. ATPlite luminescence; Mn2+ added to activate the integrin. inhibition, % at 10 µM. 93,000 tested, 0.54% active. AID 1497, 2009;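 active = primary inhibition of 50% or more at 10 µM, then 40% or more on retest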
CD11b adhes enh – enhancers of CD11b/CD18 adhesion to fibrinogen, primary screen, K562 cells, luminescence; activation, % at 10 µM; ATPlite luminescence; 93,000 tested, 0.07% active; Integrin beta-2 (Homo sapiens) + Integrin alpha-M (Homo sapiens), P05107+P11215;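 active = 10 µM primary screen giving 50% or more activity, confirmed by 40% or more on retest at that dose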
FAK inh conf – FAK kinase inhibitors, retest, confirmation, biochemical | 750 tested, 28% active | FAK kinase biochemical inhibition assay | shares compounds with FAK inh | inhibition, % at 7 µM
A number is an active result; i = inactive; nt = not tested or not shown. The list is not random: actives were taken first. Their share in the collection is about 0.96%. Cut-off read from the data, not from the text of the source, unless noted: active = inhibition above about 19%; inactive = the rest.

SMILES	TNAP act mid DEA	FAK inh	Phagocyt inh	CD11b adhes inh	CD11b adhes enh	FAK inh conf
COC(=O)c1ccc(COC(=O)c2ccc(-n3cnnn3)cc2)o1	i	i	i	i	i	nt
O=C(NCc1cccs1)C1CC(=O)N(c2ccccc2)C1 (centres undefined)	i	i	i	i	i	nt
C/C(=N\NC(=O)c1ccc(Br)cc1)C1C(=O)c2ccccc2C1=O	nt	i	i	97	i	nt
CN(C)c1ccc([C@@H]2[C@@H]([N+](=O)[O-])[C@H]3C=Cc4ccccc4N3[C@H]2C(=O)c2ccc(Cl)cc2)cc1	nt	nt	i	i	i	nt
CC(C)C(NC(=O)c1ccccc1)C(=O)N/N=C\c1ccco1 (centres undefined)	nt	nt	i	nt	nt	nt
CCC(=O)N1CCN(CCN=Cc2c(O)n(C3CCCCC3)c(=O)n(C3CCCCC3)c2=O)CC1	i	nt	nt	nt	nt	nt
O=C(NCc1ccco1)c1cccn2c(=O)c3cc4ccccc4cc3nc12	nt	37	i	i	i	i
CCOC(=O)c1cnc2c(-c3ccccc3)c(C)nn2c1N	i	i	i	i	i	nt
COc1ccc(C(=O)O/N=C(\C)c2ccccc2)cc1	nt	i	i	i	i	nt
CSc1nc(SCCO)c2sc3nc(-c4ccco4)c4c(c3c2n1)CC(C)(C)OC4	nt	28	i	i	i	i
CCOc1ccc(N(CC(=O)NC2CCCC2)C(=O)CSc2nnc(COc3ccccc3)o2)cc1	nt	i	i	i	i	nt
C=CCN1C(=O)/C(=C2/C(=O)N(CC(=O)O)c3ccccc32)S/C1=N/c1nccs1	nt	22	i	i	i	i
CC(=O)N1CCc2cc(S(=O)(=O)NCCC(=O)N3CCN(c4ccccn4)CC3)ccc21	i	32	i	i	i	i
CCOC(=O)CSc1nc(C2CC2)nc2ccccc12	i	67	i	i	i	65
Cc1ccc(NC(=O)c2ccc(OC(=O)CCN3C(=O)c4ccccc4C3=O)cc2)cc1	nt	20	i	i	i	i
CCOC(=O)c1ccc(NC(=O)CSc2nc(C)cc(=O)[nH]2)cc1	i	20	i	i	i	i
CCN1C=CC(=C2C(=O)c3ccccc3C2=O)C=C1	i	36	nt	nt	nt	i
O=C(COc1ccc(S(=O)(=O)N2CCCC2)cc1)NCCC1=CCCCC1	i	23	i	i	i	i
N#Cc1c(-c2ccco2)cc(-c2ccccn2)nc1N	i	i	i	i	i	nt
Cc1ccc(N2CC(C(=O)Nc3ccc4c(c3)OCO4)CC2=O)cc1 (centres undefined)	i	40	i	i	i	i
COc1ccc(S(=O)(=O)N2CC(O)CC2C(=O)OCc2nc3sc(C)c(C)c3c(=O)[nH]2)cc1 (centres undefined)	nt	nt	i	nt	nt	nt
Cc1ccc(-n2nnc3c(=O)n(Cc4cc(C)ccc4C)cnc32)cc1	nt	21.7	nt	nt	nt	nt
CCCc1cc(NCCN2CCOCC2)n2c(nc3ccccc32)c1C#N	i	nt	nt	nt	nt	nt
CC1=CC(=C2C(=O)c3ccccc3C2=O)C=C(C)N1Cc1ccco1	i	24	nt	i	i	i
Cc1oc2c(c1C(=O)c1ccc(Cl)cc1)C(=O)C(=O)c1ccccc1-2	nt	i	i	i	i	nt
SMILES	TNAP act mid DEA	FAK inh	Phagocyt inh	CD11b adhes inh	CD11b adhes enh	FAK inh conf
CCOC(=O)c1cnc2c(-c3ccccc3)cnn2c1N	i	29	i	i	i	i
CC(C)(C)C(=O)NC(=S)N1CCCC1	nt	nt	i	nt	nt	nt
Clc1ccc(-c2n[nH]c3c2CCC3)cc1Cl	nt	28	i	i	i	i
NC(=O)c1sc2nc3c(c(-c4ccc(Cl)cc4)c2c1N)CCCC3	nt	i	nt	i	i	nt
O=C(Nc1cccc(NC(=O)c2ccc(Br)o2)n1)c1ccc(Br)o1	i	26	i	i	i	i
Cc1ccc(Cn2c(=N)c(C(=O)NCc3ccco3)cc3c(=O)n4ccccc4nc32)cc1	i	40	nt	nt	nt	i
COc1ccc(Cc2nc(C(=O)Nc3ccccc3)cs2)cc1	nt	i	i	88.3	i	nt
Cc1n[nH]c(C)c1CCCOc1ccccc1	nt	50	i	i	i	i
Cc1[nH]n(-c2ccc(F)cc2)c(=O)c1/C=N/c1sc2c(c1C#N)CCCC2	nt	i	i	i	i	nt
COc1cc(/C=C(/C#N)c2nc3ccccc3[nH]2)ccc1OCC(=O)Nc1ccccc1C(C)C	nt	i	nt	nt	nt	nt
CC1CCN(S(=O)(=O)c2ccc(NC(=O)Cn3nnc(-c4ccccc4F)n3)cc2)CC1	i	19	i	i	i	i
O=C(COC(=O)c1cc[n+]([O-])cc1)NCC12CC3CC(CC(C3)C1)C2	nt	i	i	i	i	nt
CC1CCN(C(=O)N2c3ccccc3Sc3ccccc32)CC1	nt	i	i	i	i	nt
O=C(Cn1c(=O)n(Cc2ccco2)c(=O)c2c3c(sc21)CCCCC3)c1ccccc1	nt	30	nt	nt	nt	i
Nc1nnnn1/N=C/c1ccccc1OCc1ccc(Cl)cc1Cl	i	29	nt	i	i	i
O=C(COc1ccc(/C=N/NC(=O)c2cc3ccccc3o2)cc1Cl)Nc1ccccc1	nt	40	i	i	i	36
CCCN1CCCc2cc(CN(CCCN3CCOCC3)C(=O)Nc3ccc(OCC)cc3)ccc21	nt	i	i	65.3	i	nt
Cc1cc(C)cc(OC(=O)CCN2C(=O)c3ccccc3C2=O)c1	nt	i	nt	nt	nt	nt
COc1ccc(OCCCc2c(C)n[nH]c2C)cc1	nt	i	i	i	i	nt
CCc1ccc(NC2=NC(C(=O)NC3CCCCC3)CC(=O)N2)cc1 (centres undefined)	i	i	i	i	i	nt
CC(=O)/C(N)=N/Nc1cccc(Cl)c1	nt	nt	i	nt	nt	nt
CC(=O)NCC(=O)OC(C(=O)c1ccccc1)c1ccc(Cl)cc1 (centres undefined)	nt	nt	i	nt	nt	nt
CCn1c(SCC(=O)NCc2ccco2)nnc1-c1c[nH]c2ccccc12	nt	i	i	i	i	nt
CC(=O)n1c(Cl)c(NC(=O)CCl)c2ccccc21	nt	i	i	i	i	nt
Cc1c(CN(C)C)c2c(n1C)C(=O)c1ccc(Br)cc1-2	i	i	i	i	i	nt
SMILES	TNAP act mid DEA	FAK inh	Phagocyt inh	CD11b adhes inh	CD11b adhes enh	FAK inh conf
N#CCCN(C(=O)COc1ccc(Cl)cc1Cl)c1ccccc1	nt	nt	i	nt	nt	nt
O=C1c2ccccc2C(=O)N1Cc1ccco1	i	i	i	i	i	nt
CSc1nc(N(CCO)CCO)c2sc3nc(-c4ccco4)c4c(c3c2n1)CCC4	i	nt	i	i	i	nt
Cc1ccc(-c2c3c(nc4sc(C(N)=O)c(N)c24)CCC3)cc1	nt	22	nt	nt	nt	i
O=C(Oc1ccc2c3c(c(=O)oc2c1)CCCC3)c1cccs1	nt	nt	i	nt	nt	nt
CCOC(=O)CSc1nc(C(C)C)nc2ccccc12	nt	37	i	i	i	24
Cc1c(Cl)cccc1N=Cc1ccc([N+](=O)[O-])s1	nt	25	nt	nt	nt	i
O=C(Cn1c(=O)n(Cc2ccco2)c(=O)c2c3c(sc21)CCCCC3)Nc1ccccc1	nt	32	i	i	i	i
CCOc1ccc(C(=O)N/N=C(/C)C2C(=O)c3ccccc3C2=O)cc1	nt	nt	i	nt	nt	nt
Cn1c(SCC(=O)Nc2ccc3nc(SCC(=O)N4CCCC4)sc3c2)nnc1-c1ccccc1	nt	25	i	i	i	i
CCOc1ccc(NC(=O)N(CCN2CCOCC2)Cc2ccc3c(c2)CCCN3CC)cc1	i	i	nt	nt	nt	nt
c1cncc(-c2nc(NCc3ccco3)c3ccccc3n2)c1	i	19	i	i	i	i
CC/C(=N\OC(=O)c1ccc(OC(C)C)cc1)c1ccc(C)cc1	nt	i	i	80.3	i	nt
